# Results reported in PubChem BioAssay (Tox21).
# Values joined by “and” are separate entries in the source; they are usually repeats but may differ in a detail not shown here. Identical values can stand only once. Records with an inconclusive call do not appear. Where a call stands in place of a potency, no number is given. A structure can be active in one record and inactive in another. Active and inactive are the calls of the source. Unless noted, calls come from the whole dose curve.
# Assays:
# [1] = target: Gonadotropin-releasing hormone receptor (Homo sapiens) (UniProt P30968); assay: Human gonadotropin-releasing hormone receptor (GnRHR) small molecule agonists, calcium flux assay in GnRHR-HEK293 cells (AID 1920063); note: nearly all actives have a fitted effect of over 35% in size; note: potency is the fitted concentration of half-maximal effect
# Method in brief: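 Agonist mode: compounds at 15 concentrations, in triplicate, went onto calcium dye-loaded GnRHR-HEK293 cells. Intracellular calcium was then followed as 480/540 nm fluorescence at 1 s intervals over 3 min.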
# [2] = target: KiSS-1 receptor (Homo sapiens) (UniProt Q969F8); assay: Human kisspeptin (KISS1R) small molecule agonists, calcium flux assay in KISS1R-HEK293 cells (AID 1920064; active = well fitted activation curve with a large enough effect in the repeat runs)
# Method in brief: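 Agonist mode: intracellular calcium rise tracked at 1 s intervals over 3 min (480/540 nm) immediately after compound addition to dye-loaded KISS1R-HEK293 stable cells. Each compound tested at 15 concentrations in triplicate.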
# [3] = G protein-coupled receptor (GPCR) small molecule agonists, calcium flux assay: HEK293 wild type cell line counter screen (AID 1920065)
# Method in brief: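 Calcium flux counter screen: compound added in agonist mode at 15 concentrations in triplicate to dye-loaded parental HEK293 cells. Fluorescence (480/540) read kinetically for 3 min; ATP served as positive control.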
# [4] = p53 small molecule agonists, cell-based qHTS assay with human liver microsomes (AID 1963577);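 note: p53 response element beta-lactamase reporter cells with liver microsomes plus NADPH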
# Method in brief: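 Reporter activation was measured by LiveBLAzer fluorescence intensity in p53RE-bla cells, which had been exposed to compounds for 16 h at 37 C alongside 0.5 mg/mL human liver microsomes and 0.5 mg/mL NADPH (final concentrations).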
# [5] = p53 small molecule agonists, cell-based qHTS assay with rat liver microsomes (AID 1963578)
# Method in brief: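 Compound in DMSO added to p53RE-bla cells 5 h post-plating; rat microsomes/NADPH 0.5 mg/mL final; 16 h, 37 C; LiveBLAzer 2 h RT.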
# [6] = p53 small molecule agonists, cell-based qHTS assay with human liver microsomes: qHTS cell viability counter screen (AID 1963579); note: nearly all actives have a fitted effect of over 45% in size; note: potency is the fitted concentration of half-maximal effect
# Method in brief: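 HLM-supplemented (0.5 mg/mL final) and NADPH-supplemented (0.5 mg/mL final) p53RE-bla cultures, 4,000 cells per well, were dosed with compounds in DMSO for 16 h at 37 C; luminescent ATP detection (CellTiter-Glo, 30 min, room temperature) quantified surviving cells.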
# [7] = p53 small molecule agonists, cell-based qHTS assay with rat liver microsomes: qHTS cell viability counter screen (AID 1963580); note: nearly all actives have a fitted effect of over 45% in size; note: potency is the fitted concentration of half-maximal effect
# Method in brief: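 Counter screen for cytotoxicity under metabolic activation: rat liver microsomes and NADPH, 0.5 mg/mL final each, added with compounds to p53RE-bla HCT-116 cells; 16 h at 37 C, then ATP luminescence read.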
# [8] = p53 small molecule agonists, cell-based qHTS assay: qHTS cell viability counter screen (AID 1963581); note: nearly all actives have a fitted effect of over 45% in size; note: potency is the fitted concentration of half-maximal effect
# Method in brief: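 Counter screen read by CellTiter-Glo luminescence (ATP content, 30 min at room temperature), run in the same wells as the beta-lactamase reporter read. HCT-116 p53RE-bla cells saw compounds for 16 h at 37 C.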
# [9] = p53 small molecule agonists, cell-based qHTS assay (AID 1963582; active = well fitted activation curve with a large enough effect in the signal ratio in the repeat runs, not every such curve was filed as active; the % refers to the signal ratio)
# Method in brief: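 Read-out is beta-lactamase FRET fluorescence after 2 h at room temperature with LiveBLAzer B/G substrate. p53 response element-bla cells were treated 16 h at 37 C with compounds in DMSO, added 5 h after seeding.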
# [10] = target: 5-hydroxytryptamine receptor 2A (Homo sapiens) (UniProt P28223); assay: 5-hydroxytryptamine receptor 2A (HTR2A) small molecule antagonists, cell-based qHTS assay (AID 1963586); note: nearly all actives have a fitted effect of over 45% in size; note: potency is the fitted concentration of half-maximal effect
# Method in brief: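 CHO cells stably expressing human HTR2A were plated for 18 h at 37 C, then loaded with calcium dye for 1 h. Compounds were preincubated 5 min at room temperature before DOI (4 nM solution) was added. Kinetic fluorescence was read for 3 min.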
# [11] = target: 5-hydroxytryptamine receptor 2A (Homo sapiens) (UniProt P28223); assay: 5-hydroxytryptamine receptor 2A (HTR2A) small molecule agonists, cell-based qHTS assay (AID 1963587); note: nearly all actives have a fitted effect of over 30% in size; note: potency is the fitted concentration of half-maximal effect
# Method in brief: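 HTR2A-CHO cells, plated 18 h at 37 C/5% CO2, dye-loaded 1 h at 37 C; compounds in DMSO added by pin tool (agonist mode). Intracellular calcium flux read as kinetic fluorescence on FDSS over 2 min at 1 s intervals.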
# [12] = target: Muscarinic acetylcholine receptor M1 (Homo sapiens) (UniProt P11229); assay: Cholinergic receptor muscarinic 1 (CHRM1) small molecule antagonists, cell-based qHTS assay (AID 1963588); note: nearly all actives have a fitted effect of over 40% in size; note: potency is the fitted concentration of half-maximal effect
# Method in brief: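 Compounds were tested at 15 concentrations in three independent runs. Dye-loaded CHRM1-CHO cells were exposed 5 min at room temperature before stimulation by acetylcholine added at 50nM. Intracellular calcium was read kinetically on FDSS for 3 min.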
# [13] = target: Muscarinic acetylcholine receptor M1 (Homo sapiens) (UniProt P11229); assay: Cholinergic receptor muscarinic 1 (CHRM1) small molecule agonists, cell-based qHTS assay (AID 1963589); note: nearly all actives have a fitted effect of over 35% in size; note: potency is the fitted concentration of half-maximal effect
# Method in brief: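 Agonist-mode calcium-flux screen: compounds at 15 concentrations, three independent runs, were pin-transferred onto dye-loaded human CHRM1-CHO cells. Fluorescence was then recorded kinetically every second over minutes.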
# [14] = cAMP Responsive Elements (CRE) small molecule agonists, cell-based qHTS assay (AID 1963590)
# Method in brief: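 Agonist mode: compound added to CRE-bla HEK 293T cells (2,000/well, 18 h after plating) for 3 h at 37 C/5% CO2. Reporter activity detected via FRET beta-lactamase substrate, 2 h room-temperature loading.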
# [15] = cAMP Responsive Elements (CRE) small molecule antagonists, cell-based qHTS assay (AID 1963591; active = well fitted inhibition curve with a large enough effect in the signal ratio in the repeat runs, not every such curve was filed as active; the % refers to the signal ratio)
# Method in brief: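 Antagonist mode: compounds are added alongside the adenylyl cyclase activator NKH477 (0.25 uM final) to CRE-bla HEK293T cells for 3 h. LiveBLAzer FRET substrate, 2 h at room temperature, reports bla expression.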
# [16] = target: D(2) dopamine receptor (Homo sapiens) (UniProt P14416); assay: Dopamine D2 receptor (DRD2) small molecule agonists, cell-based qHTS assay (AID 1963594); note: nearly all actives have a fitted effect of over 35% in size
# Method in brief: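 HEK293 cells stably expressing DRD2 were cultured 24 h at 37 C, then given Ro20-1724 (0.1 mM final) and compounds for 10 min at room temperature. NKH477 (200nM) was then added for 30 min. cAMP was read by HTRF.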
# [17] = target: D(2) dopamine receptor (Homo sapiens) (UniProt P14416); assay: Dopamine D2 receptor (DRD2) small molecule antagonists, cell-based qHTS assay (AID 1963595; active = well fitted inhibition curve with a large enough effect in the signal ratio in the repeat runs, with a control signal flat; the % refers to the signal ratio; note: potency is the fitted concentration of half-maximal effect)
# Method in brief: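 HEK293 cells stably expressing DRD2 were preincubated with 0.1 mM Ro20-1724, then with compound for 10 min at room temperature. Cells were stimulated with 200 nM NKH477 plus 12 nM quinpirole for 30 min, and cAMP was read by HTRF.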
# [18] = target: Beta-2 adrenergic receptor (Homo sapiens) (UniProt P07550); assay: Adrenergic beta2 receptor (ADRB2) small molecule antagonists, cell-based qHTS assay (AID 1963592); note: series mostly up to about 92 µM; nearly all actives have a fitted effect of over 50% in size
# Method in brief: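 Assay format: CHO-ADRB2 cells, 18-20hr seeding at 37C/5% CO2, then compound plus 1nM isoproterenol agonist mix for 0.5hr RT. Homogeneous time-resolved fluorescence cAMP detection after 1hr, expressed as 665/615 nm ratio.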
# [19] = target: Beta-2 adrenergic receptor (Homo sapiens) (UniProt P07550); assay: Adrenergic beta2 receptor (ADRB2) small molecule agonists, cell-based qHTS assay (AID 1963593);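 note: CHO cells stably overexpressing human ADRB2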
# Method in brief: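 CHO cells stably over-expressing ADRB2 were plated overnight at 37C, then dosed with compounds plus a stimulation mix containing 100uM IBMX and 25uM Ro-20-1724 for 0.5hr at room temperature. cAMP was measured by HTRF competition, 1hr.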
# Beta-2 adrenergic receptor (Homo sapiens), sequence (P07550 whole entry, looked up): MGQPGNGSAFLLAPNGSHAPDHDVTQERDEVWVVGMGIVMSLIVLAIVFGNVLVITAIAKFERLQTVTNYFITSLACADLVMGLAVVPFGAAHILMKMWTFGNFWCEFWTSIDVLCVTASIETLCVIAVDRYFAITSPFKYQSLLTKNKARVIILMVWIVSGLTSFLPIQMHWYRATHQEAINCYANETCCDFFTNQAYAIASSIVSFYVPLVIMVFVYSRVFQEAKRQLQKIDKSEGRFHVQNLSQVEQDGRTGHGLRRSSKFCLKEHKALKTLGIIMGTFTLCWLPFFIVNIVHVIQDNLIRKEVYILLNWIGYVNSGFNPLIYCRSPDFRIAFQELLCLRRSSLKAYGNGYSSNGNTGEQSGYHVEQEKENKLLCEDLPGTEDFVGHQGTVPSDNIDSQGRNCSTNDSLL
# KiSS-1 receptor (Homo sapiens), sequence (Q969F8 whole entry, looked up): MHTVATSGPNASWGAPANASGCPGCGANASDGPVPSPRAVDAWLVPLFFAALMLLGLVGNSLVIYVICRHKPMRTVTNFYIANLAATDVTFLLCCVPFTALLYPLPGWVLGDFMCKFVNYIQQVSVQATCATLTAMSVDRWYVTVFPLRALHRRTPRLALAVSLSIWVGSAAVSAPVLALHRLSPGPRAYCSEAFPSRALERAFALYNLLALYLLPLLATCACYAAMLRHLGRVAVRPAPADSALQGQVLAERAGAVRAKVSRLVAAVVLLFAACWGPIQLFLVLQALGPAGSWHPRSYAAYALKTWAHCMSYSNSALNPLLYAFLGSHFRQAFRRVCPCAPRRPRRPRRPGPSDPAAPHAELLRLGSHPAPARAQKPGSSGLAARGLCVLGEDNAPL
# 5-hydroxytryptamine receptor 2A (Homo sapiens), sequence (P28223 whole entry, looked up): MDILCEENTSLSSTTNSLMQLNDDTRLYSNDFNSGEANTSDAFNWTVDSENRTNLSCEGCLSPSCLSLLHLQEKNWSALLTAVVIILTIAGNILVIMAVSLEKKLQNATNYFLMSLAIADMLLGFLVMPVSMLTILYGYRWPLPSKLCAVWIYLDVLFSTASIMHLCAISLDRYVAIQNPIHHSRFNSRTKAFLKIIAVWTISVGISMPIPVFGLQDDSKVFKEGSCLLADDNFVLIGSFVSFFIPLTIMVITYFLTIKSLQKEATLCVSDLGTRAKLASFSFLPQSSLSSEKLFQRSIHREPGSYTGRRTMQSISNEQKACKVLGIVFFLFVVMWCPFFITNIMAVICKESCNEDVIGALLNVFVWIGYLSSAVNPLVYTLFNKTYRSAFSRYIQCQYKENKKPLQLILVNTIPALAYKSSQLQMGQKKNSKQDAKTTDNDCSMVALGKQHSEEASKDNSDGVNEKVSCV
# Muscarinic acetylcholine receptor M1 (Homo sapiens), sequence (P11229 whole entry, looked up): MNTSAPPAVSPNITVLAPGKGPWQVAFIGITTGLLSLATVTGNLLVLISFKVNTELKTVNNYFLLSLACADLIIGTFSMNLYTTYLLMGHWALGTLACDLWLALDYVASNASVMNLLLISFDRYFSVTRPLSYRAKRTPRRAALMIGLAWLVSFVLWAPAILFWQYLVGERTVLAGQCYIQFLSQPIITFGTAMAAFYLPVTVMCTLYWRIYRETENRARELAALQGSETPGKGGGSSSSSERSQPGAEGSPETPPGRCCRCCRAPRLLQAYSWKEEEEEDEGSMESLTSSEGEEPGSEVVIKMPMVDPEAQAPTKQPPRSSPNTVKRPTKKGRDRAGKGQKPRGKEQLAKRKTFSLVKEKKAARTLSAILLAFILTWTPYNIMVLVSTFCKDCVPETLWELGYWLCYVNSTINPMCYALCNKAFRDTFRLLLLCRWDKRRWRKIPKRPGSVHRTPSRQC
# D(2) dopamine receptor (Homo sapiens), sequence (P14416 whole entry, looked up): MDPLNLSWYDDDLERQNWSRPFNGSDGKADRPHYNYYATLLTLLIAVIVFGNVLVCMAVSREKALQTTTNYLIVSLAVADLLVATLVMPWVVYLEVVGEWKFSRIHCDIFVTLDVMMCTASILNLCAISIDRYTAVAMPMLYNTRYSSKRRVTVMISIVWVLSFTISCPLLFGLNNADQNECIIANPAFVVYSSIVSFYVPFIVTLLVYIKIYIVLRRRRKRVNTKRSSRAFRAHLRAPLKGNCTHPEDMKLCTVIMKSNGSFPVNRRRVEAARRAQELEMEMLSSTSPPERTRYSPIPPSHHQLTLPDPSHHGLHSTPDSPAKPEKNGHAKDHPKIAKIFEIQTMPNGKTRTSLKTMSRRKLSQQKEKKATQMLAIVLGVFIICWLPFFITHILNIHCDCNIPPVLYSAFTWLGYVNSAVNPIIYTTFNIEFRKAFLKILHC
# Gonadotropin-releasing hormone receptor (Homo sapiens), sequence (P30968 whole entry, looked up): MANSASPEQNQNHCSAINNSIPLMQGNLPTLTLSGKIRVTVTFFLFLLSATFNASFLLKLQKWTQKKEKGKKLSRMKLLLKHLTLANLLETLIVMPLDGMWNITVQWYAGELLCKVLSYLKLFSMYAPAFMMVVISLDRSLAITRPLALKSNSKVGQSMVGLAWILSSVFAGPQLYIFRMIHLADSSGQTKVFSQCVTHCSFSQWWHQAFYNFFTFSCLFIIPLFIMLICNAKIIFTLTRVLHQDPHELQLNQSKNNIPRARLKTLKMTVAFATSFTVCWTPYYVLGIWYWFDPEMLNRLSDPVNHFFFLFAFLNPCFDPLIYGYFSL
SMILES,Potency [1],Potency [2],Potency [3],Potency [4],Potency [5],Potency [6],Potency [7],Potency [8],Potency [9],Potency [10],Potency [11],Potency [12],Potency [13],Potency [14],Potency [15],Potency [16],Potency [17],Potency [18],Potency [19]
COc1cc(-c2ccc(N)c(OC)c2)ccc1N,inactive,inactive,inactive,inactive,inactive,inactive,inactive,inactive,inactive,inactive,inactive,inactive,inactive,inactive,inactive,inactive,inactive,,
CC(C)Nc1ccc(Nc2ccccc2)cc1,inactive,inactive,inactive,inactive,inactive,28.8 µM (active) and 28.9 µM (active),36.2 µM (active) and 45.8 µM (active),,inactive,11.8 µM (active) and 16.8 µM (active),inactive,11.9 µM (active),inactive,,,,,inactive,
Cc1ccccc1N,inactive,inactive,inactive,inactive,inactive,inactive,inactive,inactive,inactive,inactive,,inactive,inactive,,inactive,inactive,inactive,inactive,inactive
C=CCSSCC=C,inactive,inactive,inactive,inactive,inactive,inactive,,inactive,inactive,inactive,inactive,inactive,inactive,inactive,inactive,inactive,inactive,inactive,inactive
O=C1c2ccccc2C(=O)N1SC(Cl)(Cl)Cl,38.9 µM (active),inactive,inactive,inactive,inactive,,,inactive,,,54.2 µM (active) and 43.6 µM (active),inactive,49 µM (active),inactive,,inactive,inactive,inactive,
C=CC(=O)OCCO,inactive,inactive,inactive,inactive,inactive,inactive,inactive,inactive,,inactive,inactive,inactive,inactive,inactive,inactive,inactive,inactive,inactive,inactive
COc1cc(OC)nc(NC(=O)NS(=O)(=O)c2ncccc2C(=O)N(C)C)n1,inactive,inactive,inactive,inactive,inactive,inactive,inactive,inactive,inactive,inactive,,inactive,inactive,inactive,inactive,inactive,inactive,inactive,inactive
C=COCCCl,inactive,inactive,inactive,inactive,inactive,inactive,inactive,inactive,,inactive,inactive,inactive,inactive,inactive,inactive,inactive,inactive,inactive,
O=C(NCc1cccnc1)Nc1ccc([N+](=O)[O-])cc1,inactive,inactive,inactive,inactive,inactive,inactive,inactive,inactive,inactive,3.75 µM (active),inactive,inactive,inactive,inactive,inactive,inactive,inactive,inactive,
N#CCCCl,inactive,inactive,inactive,inactive,,inactive,inactive,,inactive,inactive,inactive,inactive,,inactive,inactive,inactive,inactive,inactive,inactive
CCC(C)(C)c1ccc(O)c(C(C)(C)CC)c1,inactive,inactive,inactive,inactive,inactive,45.3 µM (active) and 25.7 µM (active),,18 µM (active) and 22.9 µM (active),,,,20.9 µM (active),inactive,,,inactive,inactive and 43.3 µM (active),inactive,
Nc1c(Br)cc([N+](=O)[O-])cc1[N+](=O)[O-],inactive,inactive,inactive,inactive,inactive,inactive,inactive,inactive,,inactive,inactive,inactive,inactive,inactive,inactive,inactive,inactive,inactive,
CC(C)c1ccc(O)cc1,inactive,inactive,inactive,inactive,inactive,inactive,inactive,inactive,inactive,,inactive,inactive,inactive,inactive,inactive,inactive,inactive,inactive,inactive
COc1ccc2c(c1OC)C(=O)O[C@@H]2[C@H]1c2cc3c(cc2CCN1C)OCO3,inactive,inactive,inactive,inactive,inactive,inactive,,inactive,inactive,inactive,inactive,inactive,inactive,inactive,inactive,inactive,inactive,,
Clc1cccc(C(Cl)(Cl)Cl)n1,inactive,inactive,inactive,inactive,inactive,inactive,inactive,inactive,inactive,inactive,inactive,inactive,,inactive,inactive,inactive,inactive,inactive,inactive
CCCCOC(=O)COC(=O)c1ccccc1C(=O)OCCCC,inactive,inactive,inactive,inactive,inactive,inactive,inactive,inactive,inactive,,inactive,inactive,inactive,inactive,inactive,inactive,inactive,inactive,
Cc1ccccc1[N+](=O)[O-],inactive,inactive,inactive,inactive,inactive,inactive,inactive,inactive,inactive,inactive,inactive,inactive,inactive,inactive,inactive,inactive,inactive,,inactive
CC(C)Oc1cc(-n2nc(C(C)(C)C)oc2=O)c(Cl)cc1Cl,inactive,inactive,inactive,inactive,inactive,inactive,inactive,inactive,,inactive,inactive,inactive,inactive,inactive,inactive,inactive,inactive,inactive,inactive
O=[N+]([O-])c1cccc2ccccc12,inactive,inactive,inactive,inactive,inactive,inactive,inactive,inactive,inactive,inactive,inactive,inactive,inactive,inactive,inactive,inactive,,inactive,
CCCN(CCC)N=O,inactive,inactive,inactive,inactive,inactive,inactive,inactive,inactive,inactive,,inactive,,inactive,inactive,inactive,inactive,inactive,inactive,
CCC(CC)Nc1c([N+](=O)[O-])cc(C)c(C)c1[N+](=O)[O-],inactive,inactive,inactive,inactive,inactive,inactive,inactive,inactive,,inactive,inactive,inactive,inactive,inactive,inactive,inactive,inactive,inactive,inactive
CC(C)(O)C#N,inactive,inactive,inactive,,inactive,inactive,inactive,inactive,inactive,,inactive,inactive,inactive,inactive,inactive,inactive,inactive,inactive,inactive
CNC(=O)O/N=C/C(C)(C)S(C)=O (stereo not given),inactive,inactive,inactive,inactive,inactive,inactive,inactive,inactive,inactive,inactive,inactive,inactive,inactive,inactive,inactive,inactive,inactive,inactive,
Cc1cccc(N)c1C,inactive,inactive,inactive,inactive,inactive,inactive,inactive,inactive,inactive,inactive,inactive,inactive,,inactive,,inactive,inactive,inactive,inactive
CCCC[N+]1(C)CCCC1,inactive,inactive,inactive,inactive,inactive,,inactive,inactive,inactive,inactive,inactive,inactive and 5.98 µM (active) and 4.27 µM (active),,inactive,,,inactive,inactive,inactive
COc1ccccc1OC,inactive,inactive,inactive,inactive,inactive,inactive,inactive,inactive,,inactive,inactive,inactive,inactive,inactive,inactive,inactive,inactive,inactive,inactive
